Results taken from PubChem BioAssay (NCI).
Compounds without any hit were thinned out: in the full panel of roughly 83,000, 20% have a hit.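 Cell lines were cultured in 96-well plates, exposed to a single compound concentration, and assessed for percent growth 48 hours later.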 Values without a mark were called inactive. Active and inactive are the calls of the source. Rule for the calls: active = growth percent below 10; inactive = the rest.

system: SF-268 CNS; assay: NCI-60 one-dose screen, 48 h (100 = growth as untreated, 0 = no growth, -100 = all killed); conditions: 10 µM unless noted

SMILES	growth
C#CC[C@@H]1C[C@]2(C)[C@H]3CC[C@@H]4[C@H]5[C@H](C(=C)C)CC[C@]5(C(=O)O)CC[C@@]4(C)[C@]3(C)CC[C@H]2C(C)(C)[C@H]1O	66.5%
Cc1ccc(-c2nc(C#N)c(S(=O)(=O)N(C)CCO)o2)cc1	72.6%
FC(F)(F)c1ccc2c(Nc3cccc(C4CC(c5ccccc5)=NN4c4ccc(Cl)cc4)c3)ccnc2c1 (configuration not stated)	50.8%
COc1ccc2nc(-c3ccc(OC)c(OC)c3)cc(-c3nnc(SCC(=O)Nc4ccc(/C(C)=N\O)cc4)n3-c3ccccc3)c2c1	78.1%

system: SF-295 CNS; assay: as above; conditions: 10 µM unless noted

SMILES	growth
CNCc1cccc2c1OCCOCCOCCN(CCN1CCOCC1)S(=O)(=O)c1ccc(cc1)-c1cnc(N)c(n1)C(=O)N2	68.1%
Cc1cnc(-c2ccc(-c3ccc(NC(=O)Nc4c(F)cc(F)cc4F)cc3F)c3c2C(=O)NC3)[nH]1	58.8%
Cc1cc(C)c(NC(=O)c2sc3nc4c(cc3c2N)CCCCCC4)c(C)c1	38.1%
O=C1NN(c2ccccc2)C(c2ccc3c(c2)OCO3)N2CCC[C@@H]12 (some centres not stated)	103%
C=C1C(=O)O[C@H]2[C@H]1CC/C(COC(=O)CCCCCCCCC(=O)OC/C1=C/CC[C@@]3(C)O[C@H]3[C@H]3OC(=O)C(=C)[C@@H]3CC1)=C\CC[C@@]1(C)O[C@@H]21	87.4%
COc1ccc(C2N(c3cc(OC)c(OC)c(OC)c3)C(=O)C2(F)F)cc1F (configuration not stated)	48.3%
C=C1C(=O)O[C@H]2[C@H]1CC/C(COC(=O)CCCCCCC(=O)OC/C1=C/CC[C@@]3(C)O[C@H]3[C@H]3OC(=O)C(=C)[C@@H]3CC1)=C\CC[C@@]1(C)O[C@@H]21	94.9%
O=c1nc(-c2ccccc2)c2cc(-c3ccc(N4CCCC4)nc3)ccc2[nH]1	39.4%
O=C(Nc1nc(-c2ccccc2)cs1)c1cc(-c2ccc(Br)cc2)nc2ccccc12	49.9%
COc1ccc2nc3c(n2c1)C(=O)C(=O)c1ccccc1-3	-95.3% (active)
C=C1C(=O)O[C@H]2[C@H]1CCC(/C=N/c1ncc(Br)cc1N)=C\CC[C@@]1(C)O[C@@H]21	70.3%
COC(=O)c1ccc(NC(=O)CSc2nc(-c3ccc(F)cc3)nc3ccccc23)cc1	86.2%
COc1ccc(C2C(c3ccccc3)C(=O)N2c2cc(OC)c(OC)c(OC)c2)cc1I (configuration not stated)	17.9%
O=[N+]([O-])c1cccc(CN(Cc2cccc([N+](=O)[O-])c2O)c2ccccc2)c1O	66.6%
Nc1c(C(=O)Nc2ccccn2)sc2nc3c(cc12)CCCCCC3	0.944% (active)
C[C@]12CC[C@@H]3c4ccc(O)cc4CC[C@H]3[C@@H]1C[C@H](O)C2	87.3%
COCCOCCOCc1n(Cc2ccc3ccccc3c2)c2ccccc2[n+]1Cc1ccc2ccccc2c1	13.1%
COc1ccc(C(=O)c2cc(F)c(F)c(OC)c2F)cc1OC(=O)CCl	85.2%
Nc1cccc(C(=O)Nc2ccc3c(O)c(N=Nc4ccc(N=Nc5ccc(S(=O)(=O)O)cc5)cc4)c(S(=O)(=O)O)cc3c2)c1	103%
O=C(Nc1ccccc1)NS(=O)(=O)c1c[nH]c(=S)[nH]c1=O	97.8%
CC(C)CSc1nc(Nc2ccccc2)c(C#N)c(-c2ccc(F)cc2)n1	16.2%
CC(C)(C#N)c1cc(F)cc(C(=O)Nc2cc(Nc3ncccc3-c3ncnc4nc[nH]c34)ccc2F)c1	46.1%
COc1c(O)cc2oc3cc(O[C@@H]4OC(C)[C@@H](O)[C@H](O)C4O)c(CC=C(C)C)c(O)c3c(=O)c2c1CC=C(C)C (some centres not stated)	93.3%
O=C(CCCC(=O)Nc1ccc(-n2nnc3cc(Cl)c(Cl)cc32)cc1)Nc1ccc(-n2nnc3cc(Cl)c(Cl)cc32)cc1	53.1%
Cn1cc(-c2ccc3c(c2)ncn3-c2ccc(CC(=O)Nc3cc(C(C)(C)C)on3)cc2)cn1	37.2%
CCC1S/C(=N\N=C(/C)c2ccc[nH]2)N(c2ccccc2)C1=O (configuration not stated)	120%
CC(=O)ON1CCCC(P(=O)(OCOC(=O)C(C)(C)C)OCOC(=O)C(C)(C)C)C1=O (configuration not stated)	34.5%
Cc1cccc(C)c1Nc1nnc(-c2ccc(F)cc2)o1	102%
